Among the data in PubChem BioAssay (NCI) are growth values, retold here.

Where “and” joins values, the source holds several entries; their conditions need not be identical. Equal entries are not always repeated. This is part of a sample that, as a whole, favours compounds with a hit. Of some 83,000 tested, about 20% had one in any assay.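 In brief: 96-well plates, 48 h treatment, single concentration, percent growth endpoint.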 Calls of active or inactive are those of the source. Rule for the calls: active = growth percent below 10; inactive = the rest.

Test systems include NCI-H23 lung; NCI-H226 lung; NCI-H322M lung; HOP-62 NSCLC; NCI-H460 lung; HOP-92 NSCLC; NCI-H522 lung; A549/ATCC NSCLC; 786-0 renal; COLO 205 colon.
What all share (experiment): NCI-60 one-dose screen, 48 h (100 = growth as untreated, 0 = no growth, -100 = all killed)
Holding throughout (conditions): 10 µM

As to `COC(C(=O)C(O)C(C)O)C1Cc2cc3cc(OC4CC(OC(C)=O)C(OC5CC(O)C(OC)C(C)O5)C(C)O4)cc(O)c3c(O)c2C(=O)C1OC1CC(OC2CC(OC3CC(C)(O)C(OC(=O)C(C)C)C(C)O3)C(O)C(C)O2)C(O)C(C)O1` (stereo not given), the growth with NCI-H23 lung was 8.85% (active); in the experiment on NCI-H226 lung, -12.6% (active); with NCI-H322M lung it was 7.22% (active); in the experiment with HOP-62 NSCLC, -5.14% (active); in the experiment on NCI-H460 lung it was -10.2% (active); in the experiment with HOP-92 NSCLC, -16.5% (active). Also, the growth was -60.9% (active) in the experiment on NCI-H522 lung, -39.3% (active) with A549/ATCC NSCLC, 0.268% (active) in the experiment with 786-0 renal and -83.5% (active) in the experiment with COLO 205 colon.
For `COc1cc(/C=C\[N+](=O)[O-])ccc1O`, the growth in the experiment on NCI-H23 lung was 83.1% (inactive) and 77.3% (inactive); in the experiment with NCI-H226 lung, 91.2% (inactive) and 98.3% (inactive); in the experiment with NCI-H322M lung it was 85.7% (inactive); with HOP-62 NSCLC, 99.8% (inactive) and 101% (inactive); in the experiment with NCI-H460 lung it was 96.6% (inactive) and 94% (inactive); in the experiment with HOP-92 NSCLC, 73.2% (inactive) and 102% (inactive). Also, the growth with NCI-H522 lung is -37.6% (active) and 87.2% (inactive); with A549/ATCC NSCLC it was 89.2% (inactive) and 76.1% (inactive); with 786-0 renal, 43.2% (inactive) and 90.8% (inactive); with COLO 205 colon it was 73.6% (inactive) and 104% (inactive).
For `Cc1cc(C(C)(C)c2ccc(O)c(C)c2)ccc1O`, the growth was 97.4% (inactive) in the experiment with NCI-H23 lung; 107% (inactive) with NCI-H226 lung; 93.4% (inactive) in the experiment with NCI-H322M lung; 97.4% (inactive) in the experiment on HOP-62 NSCLC; 110% (inactive) with NCI-H460 lung; 110% (inactive) in the experiment with HOP-92 NSCLC. The growth in the experiment on NCI-H522 lung is 83.8% (inactive); in the experiment with A549/ATCC NSCLC, 75.7% (inactive); in the experiment with 786-0 renal, 102% (inactive); with COLO 205 colon, 100% (inactive).
On to `C=NCC#N`, for which the growth in the experiment on NCI-H23 lung is 97.8% (inactive) and 97.9% (inactive); with NCI-H226 lung, 107% (inactive) and 99.3% (inactive); in the experiment on NCI-H322M lung it was 107% (inactive) and 118% (inactive); in the experiment with HOP-62 NSCLC, 93.2% (inactive) and 93.4% (inactive); in the experiment with NCI-H460 lung, 102% (inactive) and 120% (inactive); in the experiment with HOP-92 NSCLC, 97.6% (inactive). For the same compound, the growth in the experiment with NCI-H522 lung was 68.8% (inactive) and 103% (inactive); in the experiment on A549/ATCC NSCLC it was 110% (inactive) and 104% (inactive); in the experiment on 786-0 renal it was 99.4% (inactive) and 103% (inactive); in the experiment with COLO 205 colon, 113% (inactive) and 111% (inactive).
As for `CC[C@@H](C)[C@@H]1NC(=O)C(NC(=O)C(CC(C)C)N(C)C(=O)C2CCCN2C(=O)C(C)O)C(C)OC(=O)C(Cc2ccc(OC)cc2)N(C)C(=O)C2CCCN2C(=O)C(CC(C)C)NC(=O)C(C)C(=O)C(C(C)C)OC(=O)C[C@H]1O` (stereo not given in full), the growth in the experiment with NCI-H23 lung is -46.2% (active); in the experiment on NCI-H226 lung, -58.9% (active); in the experiment on NCI-H322M lung, -16.5% (active); in the experiment on HOP-62 NSCLC it was -42.9% (active); with NCI-H460 lung, -49.7% (active); with HOP-92 NSCLC it was -41.9% (active). Also, the growth in the experiment on NCI-H522 lung was -43.2% (active); in the experiment with A549/ATCC NSCLC it was -80.2% (active); with 786-0 renal, -37.9% (active); in the experiment on COLO 205 colon, -69.5% (active).
As to `COc1ccccc1[As]=[As]c1ccccc1OC` (stereo not given), the growth in the experiment on NCI-H23 lung is -86.8% (active); with NCI-H226 lung, -93.5% (active); with NCI-H322M lung, -80.8% (active); in the experiment on HOP-62 NSCLC, -94.8% (active); in the experiment with NCI-H460 lung, -42.6% (active); with HOP-92 NSCLC, -85.1% (active). For the same compound, the growth in the experiment on NCI-H522 lung was -80.6% (active); in the experiment with A549/ATCC NSCLC, -88.1% (active); with 786-0 renal, -94.7% (active); in the experiment on COLO 205 colon, -93.1% (active).
For the compound `C/C(=C\c1ccc(Cl)c(Cl)c1)[N+](=O)[O-]`, the growth is 44.6% (inactive) and 94.8% (inactive) in the experiment on NCI-H23 lung; 98.1% (inactive) with NCI-H226 lung; 94.6% (inactive) and 100% (inactive) in the experiment on NCI-H322M lung; 86.9% (inactive) in the experiment with HOP-62 NSCLC; 55.6% (inactive) and 105% (inactive) in the experiment on NCI-H460 lung; -29.8% (active) and 89.5% (inactive) in the experiment with HOP-92 NSCLC. Also, the growth with NCI-H522 lung is -87.3% (active) and 82.6% (inactive); with A549/ATCC NSCLC, 74.3% (inactive) and 76.6% (inactive); with 786-0 renal, 45.8% (inactive) and 94.9% (inactive); in the experiment with COLO 205 colon, -57.9% (active) and 101% (inactive).
For `Cn1c(O)c(N=O)c(=O)n(C)c1=O`, the growth in the experiment with NCI-H23 lung is 94.4% (inactive) and 95.1% (inactive); in the experiment on NCI-H226 lung, 93.3% (inactive) and 103% (inactive); in the experiment with NCI-H322M lung, 97.1% (inactive) and 101% (inactive); with HOP-62 NSCLC, 101% (inactive) and 90.9% (inactive); with NCI-H460 lung, 110% (inactive) and 102% (inactive); in the experiment with HOP-92 NSCLC, 101% (inactive) and 85.9% (inactive). Besides, the growth was 91% (inactive) and 74.7% (inactive) with NCI-H522 lung; 107% (inactive) and 98.1% (inactive) with A549/ATCC NSCLC; 104% (inactive) and 93.3% (inactive) with 786-0 renal; 110% (inactive) and 111% (inactive) with COLO 205 colon.
For `CC[C@@]1(O)C[C@H](OC2CC(N(C)C)C(O)C(C)O2)c2c(cc3c(c2O)C(=O)c2c(O)ccc(O)c2C3=O)[C@H]1C(=O)OC` (stereo not given in full), the growth with NCI-H23 lung was -79.6% (active); in the experiment on NCI-H226 lung, -62.3% (active); in the experiment with NCI-H322M lung, -78.6% (active); in the experiment on HOP-62 NSCLC it was -69.6% (active); in the experiment with NCI-H460 lung it was -64% (active); with HOP-92 NSCLC, -68.9% (active). The growth was -70.1% (active) in the experiment with NCI-H522 lung, -84.8% (active) in the experiment with A549/ATCC NSCLC, -97.5% (active) in the experiment with 786-0 renal and -80.1% (active) in the experiment on COLO 205 colon.
As for `[Cl][Sn]([c]1ccccc1)([c]1ccccc1)[c]1ccccc1`, the growth is -71.6% (active) with NCI-H23 lung; -62% (active) in the experiment on NCI-H226 lung; -89.5% (active) in the experiment on NCI-H322M lung; -88.4% (active) in the experiment with HOP-62 NSCLC; -66% (active) in the experiment with NCI-H460 lung; -85.6% (active) in the experiment on HOP-92 NSCLC. Further, the growth with NCI-H522 lung was -82.2% (active); in the experiment with A549/ATCC NSCLC, -93.6% (active); in the experiment with 786-0 renal, -93.4% (active); in the experiment with COLO 205 colon, -92.5% (active).
